In the library only some 1% were active in any assay of this set; here they are far more common.
KCNH2 WT inh = qHTS for Inhibitors of KCHN2 3.1: Wildtype qHTS; Voltage-gated inwardly rectifying potassium channel KCNH2 (Homo sapiens), Q12809; U2OS, BacMam KCNH2, thallium flux FluxOr; active compounds read low; activity change, % at 1.84 µM; hit rate 0.37% among 340,000;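 active = maximum activity change below -70%; inconclusive = maximum activity change between -70% and -50%; inactive = maximum activity change above -50%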
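U2OS cells transduced with wild-type KCNH2 virus are loaded with FluxOr dye for 45 min, and thallium flux is measured in kinetic reads before and after stimulation buffer. Rate constants are normalized to DMSO controls.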
TSG101-PTAP inh = qHTS Assay for Iinhibitors of HIV-1 Budding by Blocking the Interaction of PTAP/TSG101 | 340,000 tested, under 10 active | Fluorescence polarization, FITC-PTAP peptide / Tsg101 binding | Tumor susceptibility gene 101 protein (Homo sapiens), Q99816 | Potency, µM (doses to about 115 µM), most hits filed as inhibitors; active = well fitted inhibition curve with a large enough effect in the main read-out, with a control signal flat, not every such curve was filed as active; inconclusive = small, poorly fitted or top-dose-only effect, or effect the other way, or a change in a side signal; inactive = no such curve, though single readings can be large or run the other way
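Steps: Tsg101 binding domain dispensed (10 uM final), compounds pinned in DMSO, FITC-labeled PTAP-motif peptide added (50 nM final); after 20 min binding at room temperature, polarization measured.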
TRPML1 agonist = qHTS for Agonists of the Human Mucolipin Transient Receptor Potential 1 (TRPML1); hit rate 0.12% among 410,000; TRPML1-expressing cells, Ca2+ dye fluorescence, FDSS; Mucolipin-1 (Homo sapiens), Q9GZU1; activation, % (no concentration beside the values); in the data active = activation above about 50%; inconclusive = mostly about 30% to 49%
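TRPML1-DL cells, Tet-induced overnight (~16 h, 37 degrees C), loaded 45-90 min at room temperature with Ca8 no-wash calcium dye plus quencher. FDSS fluorescence: 10 s baseline, compound pin-transfer, 110 s agonist read, then EC80 54-4 (4uM final) and 110 s antagonist read.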
GRP78 ERSR act = qHTS for Inducers of the Endoplasmic Reticulum Stress Response (ERSR) in Human Glioma: qHTS. U87-MG GRP78 promoter luciferase reporter, 16 h. Potency, µM, actives largely listed as activators. hit rate 0.02% among 420,000. AID 602332, 2012; active = well fitted activation curve with a large enough effect; inconclusive = small, poorly fitted or top-dose-only effect; inactive = no such curve, though single readings can be large or run the other way; note: series mostly up to about 76 µM; nearly all actives have a fitted effect of over 35% in size
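Stably transfected U87-MG glioma cells carrying a GRP78-based luciferase sensor; 16 h compound incubation. Luminescence end-point read 10 min after Bright-Glo addition at room temperature.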
KCNH2 3.1 block = qHTS for Inhibitors of KCHN2 3.1: Mutant qHTS; hit rate 0.95% among 340,000; activity change, % (tested at about 1.8 µM); U2OS KCNH2 3.1, thallium flux FluxOr; active compounds read low;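 active = maximum activity change below -70%; inconclusive = maximum activity change from -70% to -50%; inactive = maximum activity change above -50%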;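 note: thallium influx rate constant from kinetic fluorescence after stimulation buffer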
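U2OS cells transduced with KCNH2 3.1 mutant virus (1.77 x 10^8 /mL, 4 h), plated overnight at 37 C, loaded 45 min with FluxOr dye plus Red40 quencher. Thallium flux rate constant from kinetic reads after stimulation buffer, normalised to controls.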
TRPML1 blocker = qHTS for Inhibitors of the Human Mucolipin Transient Receptor Potential 1 (TRPML1) | Mucolipin-1 (Homo sapiens), Q9GZU1 | TRPML1-inducible cells, Ca2+ dye fluorescence, FDSS; active compounds read low; inhibition of EC80 agonist-evoked calcium signal | activity change, negative = inhibition, % (concentration not given with the values) | hit rate 0.02% among 390,000; in the data active = activity change below about -50%; inconclusive = between about -30% and that limit;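 note: stimulus is agonist 54-4 at its EC80 concentration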
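TRPML1-DL cells, Tet-induced overnight (~16 h, 37 °C) at 1,500 cells/well, were loaded with Ca8 no-wash dye plus quencher for 45-90 min at room temperature. Compounds were pinned during FDSS kinetic reading; agonist 54-4 at EC80 (4 uM final) then added.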
A number is an active result; . = inactive; ? = inconclusive; / = not tested or not shown; ! = not active in a repeat.

SMILES	KCNH2 WT inh	TSG101-PTAP inh	TRPML1 agonist	GRP78 ERSR act	KCNH2 3.1 block	TRPML1 blocker
O=S(=O)(c1ccccc1)N1CCN(c2ccnc3cc(Cl)ccc23)CC1	.	.	.	.	?	.
O=C(NCc1ccc(C(F)(F)F)cc1)C1CC(c2ccccc2C(F)(F)F)=NO1 (stereo not drawn)	.	.	.	.	.	.
N#CC1(NC(=O)COC(=O)c2nccnc2N)CCCCC1	-202	.	.	.	.	.
O=[N+]([O-])c1ccc(/C=N/N2CCN(Cc3ccccc3)CC2)cc1	.	.	.	.	-80	.
CC(C)(C)n1ncc2c(=O)n(Cc3cc(F)ccc3Cl)cnc21	/	/	.	.	/	.
Cc1nc(C)c(C(=O)N2CCc3c(cnc(C)c3CNC(=O)c3cncs3)C2)s1	/	/	/	.	/	/
COc1ccccc1N1CC(C)(C)C(=O)N(C(=O)c2ccc(Cl)cc2)C1=S	.	.	.	.	.	.
Cc1ccc(O)c(NC(=S)NC(=O)Cc2ccc(Cl)cc2)c1	.	.	75	?	.	.
CC1C2CC(C(CN(C)C)/C2=N/O)C1(C)C (stereo not drawn)	.	.	.	.	.	.
CCCCN(CCCC)CC(O)COc1ccccc1C(=O)Nc1ccccc1 (stereo not drawn)	.	.	.	.	-74	.
Cc1ccc2c(CN3CCN(Cc4ccccc4)CC3)cc(=O)oc2c1	-86.2	.	.	.	-107.7	.
O=C(CCCOc1ccc(Cl)cc1Cl)N/N=C/c1ccc(Cl)cc1	.	.	.	.	.	.
O=S(=O)(c1ccc(Cl)cc1)N1CCC(O)(CN2CCN(Cc3ccccc3)CC2)CC1	.	.	.	.	-73	.
CCc1ccccc1NC(=O)Cn1nc(C(F)(F)F)cc1C1CC1	.	.	.	.	-78	.
O=C(/C=C/c1ccc(F)cc1)NNC(=O)CCN1CCN(Cc2ccccc2)CC1	.	.	.	.	-105	.
Cc1cc(C)n(S(=O)(=O)/C=C/c2ccccc2)n1	-87.5	.	.	.	.	.
CC(=O)N1CCN(c2nc3cc(C)ccc3cc2CN(C(=O)c2cccc3ccccc23)C2CC2)CC1	/	/	/	.	/	/
Cc1cc(C)nc(S[C@H]2C[C@@H](C(=O)N3CCN(c4ccccc4F)CC3)N(Cc3ccccc3F)C2)n1	/	/	/	.	/	/
N#Cc1ccc(OCC(O)CN2CCC(C(O)(c3ccccc3)c3ccccc3)CC2)cc1 (stereo not drawn)	-144	.	.	.	-120	.
CCN1CCC(NC(=O)Nc2ccc(F)cc2F)CC1	.	.	.	.	-86	.
COc1cccc(CN(C)C(=O)c2cnn(-c3ncc4c(n3)-c3ccccc3CCC4)c2C)c1	/	/	/	.	/	/
Cc1cc(N2CCN(C(c3ccccc3)c3ccccc3)CC2)n2ncnc2n1	.	.	.	.	.	.
Cc1ccc(S(=O)(=O)N(C)Cc2cc3cc(C)ccc3[nH]c2=O)cc1	.	.	.	.	-117	.
COc1cc(C(=O)NC(=S)Nc2ccc(NC(=O)c3ccco3)cc2)cc(OC)c1OC	.	.	.	.	-82.9	.
CCN(CC)CC(O)COc1ccccc1C(=O)CCc1ccccc1 (stereo not drawn)	.	.	.	.	-71	.
COc1ccc(F)c(Cn2cnc3c(cnn3C(C)(C)C)c2=O)c1Cl	/	/	.	.	/	.
Fc1c(CSC(=S)N2CCOCC2)cccc1CSC(=S)N1CCOCC1	-151.7	.	.	.	-195.6	.

Bioassay records from PubChem.
